CRFBP-R2 agonist = agonists of CRF-BP/CRF-R2 complex, primary screen, cell-based, HEK293, calcium dye fluorescence, uHTS; CRF-binding protein / CRF receptor 2 complex (human); calcium dye fluorescence (FLIPR); percent of saturating CRF peptide response; activation, % at 13.2 µM; 350,000 compounds, 0.46% hits; AID 588473, 2011;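 active = activation of at least 50%, plus an integration ratio under a set limit after plate pattern correction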;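 note: plate controls were neutral control wells without compound for no effect and CRF at EC100 for full effect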
IDE inh = human IDE inhibitors in live cells, primary screen, fluorescence polarization, HEK cells, FAbetaB substrate | Insulin-degrading enzyme (Homo sapiens), P14735 | FAbetaB cleavage | inhibition, % at 5.59 µM | 320,000 compounds, 0.41% hits | AID 434962, 2010;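 active = percent inhibition above the average of all tested compounds plus 3 SD, set per screening campaign, cut at about 16% in these data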;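 note: IDE supplied by intact live HEK cells; FP after avidin binding of uncleaved biotin substrate so inhibition keeps polarization high; 0% = DMSO wells and 100% = 60 µM reference IDE inhibitor Ii1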
Target sequence (P14735 whole entry, looked up): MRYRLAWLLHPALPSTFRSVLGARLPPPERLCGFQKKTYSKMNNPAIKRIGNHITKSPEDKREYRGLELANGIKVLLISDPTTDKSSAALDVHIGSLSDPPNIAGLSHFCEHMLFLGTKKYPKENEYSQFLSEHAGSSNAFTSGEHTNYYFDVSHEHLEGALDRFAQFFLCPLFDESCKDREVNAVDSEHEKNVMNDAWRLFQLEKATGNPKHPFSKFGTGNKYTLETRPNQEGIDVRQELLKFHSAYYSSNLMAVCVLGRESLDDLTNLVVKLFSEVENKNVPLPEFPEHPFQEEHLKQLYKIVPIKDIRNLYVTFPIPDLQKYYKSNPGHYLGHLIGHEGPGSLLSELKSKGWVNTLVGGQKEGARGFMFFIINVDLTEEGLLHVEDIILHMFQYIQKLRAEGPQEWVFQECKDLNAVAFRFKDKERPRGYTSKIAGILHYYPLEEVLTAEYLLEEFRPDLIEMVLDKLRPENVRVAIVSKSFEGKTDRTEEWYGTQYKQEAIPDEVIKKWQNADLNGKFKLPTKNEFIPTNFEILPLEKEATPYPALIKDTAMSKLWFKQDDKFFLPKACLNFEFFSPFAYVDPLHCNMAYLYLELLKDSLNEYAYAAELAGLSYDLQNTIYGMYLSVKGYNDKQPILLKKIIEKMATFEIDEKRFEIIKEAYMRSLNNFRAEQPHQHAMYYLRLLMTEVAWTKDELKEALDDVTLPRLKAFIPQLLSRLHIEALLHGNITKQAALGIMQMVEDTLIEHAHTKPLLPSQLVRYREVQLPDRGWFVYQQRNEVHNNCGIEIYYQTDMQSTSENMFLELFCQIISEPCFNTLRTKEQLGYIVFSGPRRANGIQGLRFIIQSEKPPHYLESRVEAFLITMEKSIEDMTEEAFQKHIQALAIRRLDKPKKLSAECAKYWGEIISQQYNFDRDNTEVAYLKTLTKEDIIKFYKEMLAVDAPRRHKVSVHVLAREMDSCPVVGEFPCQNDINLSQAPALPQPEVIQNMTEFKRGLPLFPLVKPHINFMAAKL
Cardiac RTF inh = cardiac RTF calcium sensitivity inhibitors, primary screen, biochemical, IANBD-TnC fluorescence, EC70 calcium | Troponin I, cardiac muscle (Homo sapiens) + Troponin T, cardiac muscle (Homo sapiens) + … | IANBD-labeled cardiac RTF, Ca2+ fluorescence | 340,000 compounds, 0.12% hits | inhibition, % at 7.15 µM;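 active = inhibition above the mean inhibition of all tested compounds plus 3 SD, cut at about 17% in these data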;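 note: assay run at fixed EC70 calcium of 1.6 mM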
RTF Ca sens act = cardiac RTF calcium sensitivity activators, primary screen, biochemical, IANBD-TnC fluorescence, EC20 calcium; Troponin I, cardiac muscle (Homo sapiens) + Troponin T, cardiac muscle (Homo sapiens) + …; IANBD-labeled TnC RTF fluorescence at EC20 calcium; 0% EC20 calcium, 100% full calcium; activation, % at 7.2 µM; 340,000 compounds, 0.24% hits;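 active = activation above the mean over all tested compounds plus 3 SD, cut at about 30% in these data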;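 note: rise in fluorescence read as greater calcium sensitivity of cardiac thin filaments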
TPT1 inh = Candida albicans TPT1 enzyme inhibitors, primary screen, biochemical, fluorescence polarization. tRNA 2'-phosphotransferase TPT1 (Candida albicans SC5314). recombinant caTPT1, FP RNA substrate dephosphorylation. inhibition, % at 5 µM. 300,000 compounds, 0.81% hits. AID 1962, 2009;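 active = inhibition above the mean of all tested compounds plus 3 SD, set per screening campaign, cut at about 24% in these data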;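 note: plate controls were DMSO alone for no effect and ferristatin control at 100 nM for full effect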
IDE cell activ = human IDE activators in live cells, primary screen, fluorescence polarization, HEK cells, FAbeta-B substrate | Insulin-degrading enzyme (Homo sapiens), P14735 | FAbeta-B cleavage; 0% vehicle, 100% cell-free pure enzyme wells | activation, % at 5.96 µM | 340,000 compounds, 0.073% hits | AID 493087, 2011;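 active = activation above the mean of all tested compounds plus 3 SD, set per screening campaign, cut at about 17% in these data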
IDE inh confirm = human IDE inhibitors in live cells, confirmation, fluorescence polarization, HEK cells, FAbetaB substrate | shares compounds with IDE inh | FAbetaB cleavage | inhibition, % at 5.59 µM | 1,200 compounds, 51% hits | AID 435028, 2010;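 active = mean inhibition across triplicate wells above the cutoff set by the earlier primary insulin-degrading enzyme screen, cut at about 16% in these data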;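 note: 0% = DMSO wells and 100% = 60 µM reference IDE inhibitor Ii1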
HEK cytotox = cytotoxicity in HEK cells, cytotoxicity control for IDE inhibitor project, cell-based, luminescence. shares compounds with IDE inh. HEK293 cytotoxicity, ATP luminescence. inhibition, % at 5.59 µM. 1,200 compounds, 28% hits; in the data active = inhibition above about 22%;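 note: 0% = vehicle wells and 100% = reference cytotoxic drug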
FP fluor counter = fluorescent or optically active artefacts, dose response, artefact control for IDE inhibitor project, biochemical, fluorescence polarization; shares compounds with IDE inh; FP counterscreen for fluorescent artifacts, IDE probe project; IC50, µM; 30 tested, under 10 active; call rule not given here
Numbers without * were called inactive; i = inactive; x = no result given. An excerpt weighted towards active compounds, which were near 1.5% of everything screened.

SMILES	CRFBP-R2 agonist	IDE inh	Cardiac RTF inh	RTF Ca sens act	TPT1 inh	IDE cell activ	IDE inh confirm	HEK cytotox	others
CN(C)c1ccc(/C=N/NC(=O)c2ccc(-n3cnnn3)cc2)cc1	-0.6	-1.2	4.2	-1.9	x	3.1	x	x
CC(=O)c1ccc(-c2cccc(-c3cc(=O)oc4ccc(C(C)(C)C)cc34)c2)cc1	5.0	x	0.9	0.7	x	6.5	x	x
O=C(CNC(=O)c1ccc(S(=O)(=O)N2CCCC2)cc1)N/N=C/c1ccc(Cl)cc1Cl	0.4	23.5*	3.4	3.1	-3.2	-7.2	5.2	7.6
CS(=O)(=O)Nc1ccc(C2=NN(C(=O)c3ccco3)C(c3ccccc3)C2)cc1 (stereo not given)	0.3	2.7	4.8	-1.0	-2.1	0.8	x	x
O=C(C1CCC1)N1CCN(c2ccnc3cc(Cl)ccc23)CC1	-3.8	21.3*	-0.4	4.7	-1.4	-25.1	17.9*	14.5
COc1ccccc1N1CCN(C2CCCN(C(=O)c3ccccn3)C2)CC1 (stereo not given)	0.1	-0.2	-1.6	-0.2	1.8	2.2	x	x
O=C(N/N=C/c1cccnc1)c1cccc(NC(=O)c2cccc(Br)c2)c1	-0.3	24.8*	5.8	-6.6	-2.9	-14.0	16.6*	7.6
Nc1ccc2nc3c(=O)n(C4CCCCC4)c(=O)[nH]c3nc2c1	166.6*	57.2*	i	456.8*	-54.4	-50.2	88.2*	13.4
O=C(N/N=C/c1cccc(O)c1)c1ccc(COc2ccc3c(c2)CCC3)o1	5.3	18.2*	-7.5	-0.9	-6.8	-2.9	2.9	8.2
CC(O)c1nc2ccccc2n1CCOc1ccccc1 (stereo not given)	-0.8	0.2	-6.5	-2.4	1.0	7.5	x	x
ON=C1c2ccccc2-c2cc(Br)ccc21	-3.0	x	2.9	-3.5	x	-10.7	x	x
CC(C)(C)NC(=O)CSc1nc(-c2ccc(F)cc2)cs1	-0.5	16.5*	1.5	3.1	1.7	5.5	2.3	13.5
COc1ccc(/C=C2\CCCc3c2nc2ccccc2c3C(=O)O)cc1OC	x	-8.9	x	x	-44.7	x	x	x
Cn1c(CN2CCOCC2)nnc1SCC(=O)NCCc1ccccc1	-0.2	21.2*	-1.3	2.4	0.1	-21.4	11.8	6.1
Cc1ccc2nc(NC(=O)C3CCCN(S(=O)(=O)c4cccc5nonc45)C3)sc2c1 (stereo not given)	x	5.8	x	x	10.2	x	x	x
O=C(CCC1N=C2c3ccccc3N=C(SCc3ccccc3Cl)N2C1=O)NCc1ccco1 (stereo not given)	0.6	21.2*	6.6	-2.7	-0.7	-0.3	2.4	18.9
Cc1ccc(C(=O)/C=C/c2cc(Br)cc(Br)c2O)o1	24.4	16.5*	-12.4	0.5	9.2	-12.8	26.5*	20.9
Oc1cccc2ccc(Nc3ccccn3)nc12	0.9	24.9*	-4.5	-1.5	2.3	-17.3	9.7	44.7*
COc1cc(/C=C2\SC(=Nc3ccc(O)cc3)NC2=O)cc(OC)c1O	28.5	128.2*	-3.2	0.5	16.9	-65.4	152.2*	19.2
CC(c1nc2ccccc2c(=O)[nH]1)N1CCCN(S(=O)(=O)c2ccc(F)cc2)CC1 (stereo not given)	-1.3	6.7	2.1	-2.5	x	1.1	x	x
O=c1c2[nH]c3ccc(Br)cc3c2ncn1CCCn1ccnc1	6.8	21.1*	-18.2	5.3	-8.2	-9.4	5.6	18.6
O=C(O)c1cc(S(=O)(=O)Nc2ccc(OCc3ccccc3)cc2)ccc1Br	0.2	-2.1	-15.1	2.6	1.6	-4.4	x	x
Oc1ccc(Br)cc1C=Nc1ccc2c3c(cccc13)CC2	5.0	22.5*	-22.3	-3.3	7.5	-3.5	1.1	9.8
CCOc1cc(Br)cc(/C=C2\SC(=Nc3ccccc3)NC2=O)c1O	2.0	22.2*	-0.3	-2.2	2.6	-24.2	27.3*	11.9
CN(Cc1nc(-c2ccccc2)no1)C(=O)c1ccco1	-1.4	0.1	-25.7	-1.1	2.0	4.7	x	x
SMILES	CRFBP-R2 agonist	IDE inh	Cardiac RTF inh	RTF Ca sens act	TPT1 inh	IDE cell activ	IDE inh confirm	HEK cytotox	others
CC(=O)Nc1ccc(C(=O)Nc2ccc(S(=O)(=O)N3CCCCC3)cc2)cc1	0.1	4.4	-4.1	-7.0	-1.2	0.2	x	x
COc1ccc(OCCNC(=O)Nc2cc(F)c(F)cc2Cl)cc1	1.3	17.6*	-12.3	1.0	-0.3	-8.8	2.5	5.6
COc1cc(/C=C(/C#N)c2nc3ccccc3[nH]2)ccc1OC(=O)c1ccco1	4.2	67.3*	-3.5	-0.1	3.5	-92.8	142.3*	7.2
COc1ccccc1NC(=O)N1CCN(c2cc(-c3ccccc3)nc3ncnn23)CC1	1.1	18.6*	-3.0	-3.1	-3.3	-14.6	-0.2	22.9*
CN(C)S(=O)(=O)c1cccc(NC(=S)N/N=C/c2cccc(O)c2)c1	-0.2	-0.6	-14.7	-2.7	1.3	1.1	x	x
COc1cccc(/C=N/n2c(SC)nnc2-c2ccccc2)c1O	8.4	25.1*	1.4	0.2	-1.5	-34.2	39.5*	27.3*
O=S(=O)(c1ccccc1OC(F)(F)F)N1CCN(c2ccnc3cc(Cl)ccc23)CC1	2.9	15.0	-3.3	0.8	1.7	-19.9	x	x
COc1cc(/C=N/NC(=O)c2ccccc2)ccc1O	-3.5	-4.5	1.6	3.0	3.2	3.9	x	x
CC(C)(C)C(=O)N1CCN(c2ccnc3cc(Cl)ccc23)CC1	-2.1	33.6*	4.7	-2.2	3.2	-23.4	16.6*	16.4
COc1ccccc1NC(=O)N1CCN(c2ccnc3cc(Cl)ccc23)CC1	-2.4	23.4*	-4.9	-6.2	0.6	-27.6	14.7	11.6
N#CC1=C(N)Oc2cc(O)c(Cl)cc2C1c1cccnc1 (stereo not given)	21.8	x	-4.6	5.0	x	-45.6	x	x
